T1: UNK ZnF1-6 (called full-length) (human, UniProt Q9C0B0 30-357)
T1 sequence: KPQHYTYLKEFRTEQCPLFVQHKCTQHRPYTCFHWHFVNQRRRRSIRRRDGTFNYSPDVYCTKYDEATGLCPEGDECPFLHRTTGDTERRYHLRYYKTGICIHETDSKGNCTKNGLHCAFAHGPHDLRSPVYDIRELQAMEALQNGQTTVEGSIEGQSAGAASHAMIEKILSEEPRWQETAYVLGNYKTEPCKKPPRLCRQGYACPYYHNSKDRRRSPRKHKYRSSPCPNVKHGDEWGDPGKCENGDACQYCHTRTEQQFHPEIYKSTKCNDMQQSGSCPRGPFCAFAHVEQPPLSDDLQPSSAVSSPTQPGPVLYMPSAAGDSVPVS

B1: chr15:76949589:76949706:+|3pUTR|ENSG00000117906|msi1_unk|total|mutant (ssRNA)
RNA: GGGAGUUCUACAGUCCGACGAUCAUAAAUUUUUGUUUUUGUUCUAAGCCGAUUUAAUUUGGGAACUGACAGGACAAUGUUUUCCGGUUCCGCAUUUUGUUUAAAAACCUUUAAAGAAACCUUCCGAAGGACUCCGACCUCACACAACAGAGGAUUGAGCAUCA
B2: chr7:38725943:38726055:-|3pUTR|ENSG00000006715|unk|total|mutant (ssRNA)
RNA: GGGAGUUCUACAGUCCGACGAUCGAAAUUUUGGGGUCCACCGUGAAUAUUUUGUUAUUUAUUUGUUUGGCUCAUUCUUUAUACCGUAAUGGAAACAUAAGUCCCGGAGUCCGAAAUGAAUUUUUCCGACCUCCGUAAAACCAUCAACAGAGGAUUGAGCAUCA
B3: ENSG00000168003:stop:overlap|stop_codon|ENSG00000168003|stop_codon|NA|stop_codon (ssRNA)
RNA: GGGAGUUCUACAGUCCGACGAUCCUGACAUCCCAGGGGCUGUAAGUGCCAACAUGACUGUGAAGGUAAGAGUUCUAGAUGGGUAGAAACUGACCGGUGGAGGGUGGGCUGGGCUUGUAGAAGUCUGUACCCAGGGGAGCCCCUCAACAGAGGAUUGAGCAUCA
B4: chr4:138171112:138171219:-|3pUTR|ENSG00000151012|msi1|FALSE|unique (ssRNA)
RNA: GGGAGUUCUACAGUCCGACGAUCUUUUUUUUUUUCACAUCAGUUUGAUCAGGAAAGUGUAUAACACAUCUUAGAGCAAGAGUUAGUUUGGUAUUAAAUCCUCAUUAGAACAACCACCUGUUUCACUAAUAACUUACCCCUGAUCAACAGAGGAUUGAGCAUCA
B5: chr2:16549458:16552935:-|three_prime_utr|ENSG00000197872|control|control|control (ssRNA)
RNA: GGGAGUUCUACAGUCCGACGAUCUUGCUACUGGAGUCCUUUAACAACAUCUAUAACGAUAAAAAAUUCCUAAUUGUUUGUGGUAGUAUUUUAAUUCUAGAUGUGUUAUCUCUCUGGGAAGUAUAGUUUAUAGAAACACAAAAUCAACAGAGGAUUGAGCAUCA
B6: chr11:69651696:69651723:+|3pUTR|ENSG00000110092|msi1_unk|FALSE|overlapping (ssRNA)
RNA: GGGAGUUCUACAGUCCGACGAUCGAGGAUUAGGUUCCAUCCUUUACGUGUUUAAAAAAAAGCAUAAAAACAUUUUAAAAACAUAGAAAAAUUCAGCAAACCAUUUUUAAAGUAGAAGAGGGUUUUAGGUAGAAAAACAUAUUCCAACAGAGGAUUGAGCAUCA
B7: chr4:67617988:67618115:-|3pUTR|ENSG00000033178|unk|total|mutant (ssRNA)
RNA: GGGAGUUCUACAGUCCGACGAUCAAAUGCCGAAUGUUAAAAAUUAUUGCCCGGGCCGUCUUUUUUUUUUCCAGAAACCUAAUCCGGGUAUUAAAUUUUGUGUUUUUUUUGUUUUUUUUUUUUAAACAGAAGCAUGUUAUUUCACAACAGAGGAUUGAGCAUCA
B8: chr4:67617988:67618115:-|3pUTR|ENSG00000033178|unk|FALSE|unique (ssRNA)
RNA: B7 RNA with C29U, C30A, C50U, C51A, C55U, C56A, C83U, C84A
B9: chr4:168926953:168927063:+|3pUTR|ENSG00000129116|msi1_unk|FALSE|overlapping (ssRNA)
RNA: GGGAGUUCUACAGUCCGACGAUCCAAAAGAGUUUUCUAACAAGGUUAAUACCUUAGUUCUUAACAUUUUUUUUCUUUAUGUGUAGUGUUUUCAUGCUACCUUGGUAGGAAACUUAUUUACAAACCAUAUUAAAAGGCUAAUUUCAACAGAGGAUUGAGCAUCA
B10: chr11:69651696:69651723:+|3pUTR|ENSG00000110092|msi1_unk|total|mutant (ssRNA)
RNA: B6 RNA with U30C, A31C, U83C, A84C, U112C, A113C, U125C, A126C, U129C, A130C
B11: chr11:69651733:69651797:+|3pUTR|ENSG00000110092|msi1_unk|FALSE|overlapping (ssRNA)
RNA: GGGAGUUCUACAGUCCGACGAUCAAAACAUUUUAAAAACAUAGAAAAAUUCAGCAAACCAUUUUUAAAGUAGAAGAGGGUUUUAGGUAGAAAAACAUAUUCUUGUGCUUUUCCUGAUAAAGCACAGCUGUAGUGGGGUUCUAGCAACAGAGGAUUGAGCAUCA
B12: chr4:168926953:168927063:+|3pUTR|ENSG00000129116|msi1_unk|total|mutant (ssRNA)
RNA: B9 RNA with U54C, A55C, U83C, A84C, U105C, A106C
B13: chr3:23980279:23980388:+|3pUTR|ENSG00000174738|unk|FALSE|unique (ssRNA)
RNA: GGGAGUUCUACAGUCCGACGAUCUUUUUCUUUUCCAAUAUAAAGUUUGCUGAAUGUACAAGAAGAGUUUAUCACUUAGGAUAUAGAAUUUUUUUAGGGGUUGGGGGAGGGGAUCUGUUAGGAAACUGUUACCUAUAAACAAAGCAACAGAGGAUUGAGCAUCA
B14: chr1:6525536:6525637:-|3pUTR|ENSG00000162408|msi1|total|mutant (ssRNA)
RNA: GGGAGUUCUACAGUCCGACGAUCACAGUUUGUGUGCCAUUAAAACAGAGAUUCCUCAGAAAGUUCUUCAGGGACCUGGUUAUCCGAAUCAGGAUAAAAAUAAGGAAACUGGGGCCAUUACAAUGUACCGAGAAGGAAGGAAGACAACAGAGGAUUGAGCAUCA
B15: chr1:85021069:85021276:-|CDS|ENSG00000055732|control|control|control (ssRNA)
RNA: GGGAGUUCUACAGUCCGACGAUCGAUAUGUUUGCCACGUUUGCAAAAAUGCAGCAAAAAAGUUACUUAGUCUGGCUGUUUAGUAGAAUUUACCUCUACUCAUUCAUCAGCCUCUUUAUAUAUAUGAUUUUAAGUCUUUUCAUUCAACAGAGGAUUGAGCAUCA

Positions count from the first letter of the chain named. Over roughly 5,800 sequences, “enrichment r” has its median near 0.68; the highest 2% begin near 11. The entries come from a sample that favours the highest values as a whole.

This assay addresses T1, UNK ZnF1-6 (called full-length). Kind of assay: nsRBNS (natural sequence RNA bind-n-seq); RBNS binding buffer (assumed for nsRBNS): 25 mM Tris pH 7.5, 150 mM KCl, 3 mM MgCl2, 0.01% Triton X-100, 500 ug/ml BSA, 20 U/ml SUPERase-In, 4 C; UNK is unkempt and MSI1 is Musashi-1; names of the RNAs are library labels; protein concentration not given here; high values mean tight binding.
B1: the binding signal is 0.382 enrichment R.

B2 registered a binding signal of 0.419 enrichment R.

Molecule B3 yielded a binding signal of 0.906 enrichment R.

As to B4, the binding signal was found to be 2.58 enrichment R.

As for B5, the binding signal worked out at 4.45 enrichment R.

B6 had a binding signal of 13.5 enrichment R.

With B7, the binding signal stood at 0.765 enrichment R.

The molecule B8 gave a binding signal of 28.1 enrichment R.

Take B9: the binding signal stood at 20.1 enrichment R.

The molecule B10 registered a binding signal of 0.444 enrichment R.

For B11, the binding signal was 8.88 enrichment R.

In the case of B12, the binding signal came to 1.12 enrichment R.

Take B13: the binding signal is 3.03 enrichment R.

As to B14, the binding signal worked out at 0.553 enrichment R.

Turning to B15, the binding signal was 1.95 enrichment R.

For the origin of these results see paper PMC12136788.
